# Screens from PubChem.
# 14-3-3 Bad PPI = inhibitors of 14-3-3 zeta/Bad binding, primary screen, biochemical, TR-FRET, bovine 14-3-3 zeta; 14-3-3 protein zeta/delta (Bos taurus), P63103; TR-FRET 14-3-3zeta/Dy647-pBad peptide displacement, 1 h; inhibition, % at 21.7 µM; hit rate 0.71% among 220,000; AID 781, 2007;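 active = inhibition above about 70%, limit read from the data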
# Target sequence (P63103 whole entry, looked up): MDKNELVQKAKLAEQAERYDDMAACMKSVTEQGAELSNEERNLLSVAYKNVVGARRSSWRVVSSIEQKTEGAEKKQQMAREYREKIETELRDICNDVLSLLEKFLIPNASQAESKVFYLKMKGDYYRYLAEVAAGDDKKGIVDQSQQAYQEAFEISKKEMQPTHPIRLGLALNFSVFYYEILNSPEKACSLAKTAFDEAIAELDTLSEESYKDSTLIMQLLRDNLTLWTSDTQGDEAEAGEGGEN
# Mcl-1 Bim block = inhibitors of Bim peptide binding to Mcl-1, primary screen, biochemical, bead-based flow cytometry, multiplex; inhibition, % at 10 µM; hit rate 0.1% among 190,000; Bim peptide-Mcl-1 binding; in the data active = inhibition above about 40%
# Target sequence (Q07820 whole entry, looked up): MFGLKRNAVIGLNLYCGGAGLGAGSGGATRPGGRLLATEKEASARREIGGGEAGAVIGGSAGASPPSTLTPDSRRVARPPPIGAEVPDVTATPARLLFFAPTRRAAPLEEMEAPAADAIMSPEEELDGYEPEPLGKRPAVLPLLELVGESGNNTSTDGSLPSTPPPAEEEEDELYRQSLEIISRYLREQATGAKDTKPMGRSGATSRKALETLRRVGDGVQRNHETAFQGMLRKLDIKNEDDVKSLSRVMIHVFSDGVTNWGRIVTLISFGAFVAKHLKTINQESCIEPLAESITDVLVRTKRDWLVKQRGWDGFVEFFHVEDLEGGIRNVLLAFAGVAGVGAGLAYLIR
# Arbovirus anti = antivirals against arbovirus infection, primary screen, cell-based, full library, 10K replicate subset. hit rate 0.37% among 200,000. arbovirus infection cell-based antiviral screen. inhibition, % at 10 µM; in the data active = inhibition above about 30%
# Mcl1-Bid inh = Mcl-1/Bid binding inhibitors, primary screen, biochemical, TR-FRET, 1536-well; Induced myeloid leukemia cell differentiation protein Mcl-1 (Homo sapiens), Q07820; TR-FRET Mcl-1/Bid-Dy647 peptide binding; inhibition, % at 21.7 µM; hit rate 0.97% among 220,000; AID 1021, 2008;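 active = compounds that cut the binding signal by more than half at the single screening dose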;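 also: His-tagged Mcl-1 with europium anti-His antibody binding Bid BH3 peptide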
# Mcl1-Noxa inh = Mcl-1/Noxa binding inhibitors, primary screen, biochemical, TR-FRET, 1536-well. inhibition, % at 21.7 µM. hit rate 1.5% among 220,000. TR-FRET Mcl-1/Noxa peptide binding, 2 h;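 active = compounds that cut the protein-peptide binding signal by more than 50% relative to plate controls in a single-dose test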;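 also: His-tagged Mcl-1 with rhodamine Noxa BH3 peptide and terbium anti-His antibody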
# Hits are given with their value; i = inactive; nt = no result given; [ ] = another dose, or the depositor's remark. Hits are enriched below; roughly 3% of the tested compounds scored in any of these assays.
SMILES,14-3-3 Bad PPI,Mcl-1 Bim block,Arbovirus anti,Mcl1-Bid inh,Mcl1-Noxa inh
Cc1cc(S(=O)(=O)n2cnc3cc([N+](=O)[O-])ccc32)ccc1Cl,i,i,i,i,i
N=C1/C(=C/c2ccc(-c3cccc(C(=O)O)c3)o2)C(=O)N=C2SC=C(c3ccccc3)N12,93,i,42,98,109
Cc1ccccc1Nc1cc(C)c2c(O)cccc2n1,i,i,i,i,i
Cc1cccc(C(=O)N/N=C2/SCC(=O)N2Cc2ccccc2)c1,i,i,i,i,i
Cc1cccnc1NC(=O)c1csnn1,i,nt,nt,i,i
CC(C)Cc1nnc(NC(=O)Cc2cccs2)s1,i,i,i,i,56
O=C1CCCC/C1=C/Nc1cccc(C(F)(F)F)c1,92.9,i,i,i,i
N=c1c(C(=O)NCc2ccc(F)cc2)cc2c(=O)n3ccccc3nc2n1Cc1cccnc1,i,i,i,i,74.5
O=C(Nc1ccc(-c2cc3ccccc3oc2=O)c(Cl)c1)c1cccnc1,i,i,i,i,i
O=C1ON=C(c2cccc([N+](=O)[O-])c2)/C1=C/c1ccc(O)cc1,i,i,i,i,66
Cc1cc(C)n2ncc(/C(N)=N/OC(=O)Nc3ccccc3)c2n1,i,nt,nt,i,i
COc1ccc(C(Nc2ccccn2)c2oc(CO)cc(=O)c2O)cc1 (centres undefined),i,i,i,i,65.2
COc1cc(/C=C2\SC(=S)NC2=O)ccc1OS(=O)(=O)c1ccccc1,i,i,i,i,79
CCCOc1ccc(-c2c(C(=O)N/N=C/c3ccc(OC)cc3)nnn2-c2nonc2N)cc1,i,55,i,i,i
C=CCn1cc(/C=N/NC(=O)COc2cccc3cccnc23)c2ccccc21,i,i,i,89.0,66.3
O=C(/C=C/c1ccco1)Nc1cccc(NC(=O)/C=C/c2ccco2)n1,i,i,i,i,72
CCCCNC(=S)NCCN1CCCCC1,i,i,i,i,i
O=C(Cn1nc(C(F)(F)F)c2c1CCCC2)NCc1ccco1,i,i,i,98,i
CC(=O)N1c2ccccc2C2(O)N=C(C)SC12 (centres undefined),i,i,i,i,55
O=C(Cc1c[nH]c2ccccc12)OCC(=O)c1ccccc1,i,i,i,i,i
Cc1cc(C)cc(-n2cccc2/C=C2/C(=N)N3C(=NC2=O)SN=C3S(C)(=O)=O)c1,i,i,i,i,i
O=C(CSc1nc(-c2ccccc2)cs1)NC(=O)NCc1ccco1,i,i,i,i,i
O=C(CNC(=O)c1ccccc1F)OCc1nc2ccccc2s1,i,i,i,i,i
COC(=O)C(=C/C=C/N1CCOCC1)C(=O)OC,i,nt,nt,i,i
Nc1nc(CCOc2ccc(F)cc2)cs1,i,i,i,i,i
SMILES,14-3-3 Bad PPI,Mcl-1 Bim block,Arbovirus anti,Mcl1-Bid inh,Mcl1-Noxa inh
COCC(=O)NNS(=O)(=O)c1ccccc1[N+](=O)[O-],i,i,i,i,i
Cc1nn(CC(=O)Nc2ccc3c(c2)nc2n3CCOC2)c(=O)c2ccccc12,i,i,i,i,i
CCc1cc2c(NCc3ccco3)ncnc2s1,87,i,i,i,i
Oc1ccc(/C=N/Nc2cc(N3CCCC3)nc(N3CCCC3)n2)cc1O,i,i,i,i,65.4
Oc1ccc(/C=N/N=C(c2ccccc2)c2ccccc2)c(O)c1O,i,i,i,i,101.2
CN(C)S(=O)(=O)c1ccc(NC(=O)COC(=O)C2COc3ccccc3O2)cc1 (centres undefined),i,i,i,i,i
O=c1cc(CO)oc(C(Nc2ccccn2)c2ccc(F)cc2)c1O (centres undefined),i,i,i,52.4,62.1
O=C(CCN1CCc2ccccc2C1)Nc1ccccc1,i,i,i,i,i
CC1CN(c2ccc(S(=O)(=O)N3CCCC3)cn2)CC(C)O1 (centres undefined),i,nt,nt,i,i
O=C(Nc1ccccc1C(=O)O)c1ccc2ccccc2n1,i,i,42,i,i
CCCC1=C(C(=O)OCC)C(c2cccnc2)n2nc(C)nc2N1 (centres undefined),i,nt,nt,i,i
CCN(CC)c1nc(N)nc(N(c2ccccc2)c2ccccc2)n1,i,79,i,i,i
CC(C)=NNc1nc2c(c(=O)n(C)c(=O)n2C)n1CCc1ccccc1,i,i,i,i,i
c1ccc(CCNc2ncnc3c2nnn3Cc2ccccc2)cc1,i,i,i,i,i
CC(Cc1c[nH]c2ccccc12)C(=O)O (centres undefined),i,i,i,i,57
Cc1cc(N)ccc1N1CCCC1,97[fluorescence artefact?],i,i,i,83
CCOC(=O)CNc1ccc(OC(F)(F)F)cc1,i,nt,nt,i,i
Cc1ccc(Cl)cc1-n1ncc2c(NNC(=O)c3ccco3)ncnc21,i,i,i,i,i
COc1ccc(C2=[N+]([O-])C(C)(C)N(O)C2C)cc1 (centres undefined),i,i,i,i,i
COc1ccc(NC(=O)Cc2c(SC)c3ccccc3n2Cc2ccccc2)cc1,i,i,i,i,78
CCOC(=O)C1CCCN(Cc2ccccc2F)C1 (centres undefined),73,i,i,i,i
COc1ccc(-c2noc(-c3cccs3)n2)cc1OC,i,nt,nt,58,i
CCCCOc1ccc(Cc2c(Cl)nc(SC)nc2N2CCOCC2)cc1,i,45,i,i,i
c1ccc(-c2ccc3c(c2)NCCN3)cc1,i,nt,nt,i,i
COc1ccc2c(C(=O)CCl)c[nH]c2c1,i,nt,nt,i,i
SMILES,14-3-3 Bad PPI,Mcl-1 Bim block,Arbovirus anti,Mcl1-Bid inh,Mcl1-Noxa inh
CS/C(=N\S(=O)(=O)c1cccs1)NC(=O)CSc1nc2ccccc2s1,73,i,i,i,53
CC(C)c1ccc(-c2csc(NC(=O)c3cccs3)c2C(=O)O)cc1,i,i,41,i,i
O=C(O)/C=C/c1cn(Cc2ccccc2)nc1-c1ccccc1,i,i,i,i,i
CCC(=O)NC(c1ccc(N(C)C)cc1)c1c(O)ccc2ccccc12 (centres undefined),i,i,i,i,51
Cc1ccc(/C=C2\C(=O)Nc3ccccc32)o1,i,i,i,i,62.3
CC(=O)c1ccc(NC(=S)NNC(=O)c2ccncc2)cc1,i,i,i,92.3,i
N=C1C(c2ccccc2)=C(O)CN1NC(=O)c1ccc(Cl)cc1,i,i,i,i,i
CN1CCN(c2ccc(NC(=O)c3ccc(C#N)cc3F)cc2Cl)CC1,i,i,i,i,i
O=C(Nc1cccc(-c2cc3ccccc3oc2=O)c1)c1ccc(Br)o1,i,i,i,i,i
COc1cc(-c2nnc(SCc3cc(=O)oc4cc(O)c(O)cc34)o2)cc(OC)c1OC,i,i,i,i,77
c1ccc(-c2nc(NCc3cccnc3)c3oc4ccccc4c3n2)cc1,81,i,i,63,i
CCc1ccccc1NC(=S)NCC1CCN(c2ccc(OC)cc2)C1 (centres undefined),i,nt,nt,i,i
Cc1cccc(S(=O)(=O)C(C#N)c2nc3ccccc3nc2N2CC(C)OC(C)C2)c1 (centres undefined),72.7,i,i,i,i
NNC(=O)CNC(=O)c1cccc(Br)c1,i,i,i,i,nt
CCN(CC)c1cnn(C/C(=N\OC)c2ccc(Cl)cc2)c(=O)c1Br,i,i,i,i,i
